Reference: the supplement of paper PMC7724964

These binders were tested against DYNLL1 1-89 Dynein_light (domain begin residue: 1, domain end residue: 89), P63167 (assay: phage ELISA signal ratio (GST-PRM binding over GST background); higher = stronger binding of peptide-phage to the PRM).
Sequence of DYNLL1 1-89 Dynein_light (domain begin residue: 1, domain end residue: 89), P63167 (P63167 whole entry, the tested form may be a part): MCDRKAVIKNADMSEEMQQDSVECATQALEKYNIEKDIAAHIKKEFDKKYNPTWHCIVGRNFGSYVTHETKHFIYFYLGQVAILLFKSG
In short: (§1)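 An M13 phage library with randomized hexadecapeptides on the gene-8 major coat protein, each peptide lacking cysteine and flanked by glycine, was selected for five rounds against human peptide recognition domains fused to the C-terminus of glutathione S-transferase (GST) and expressed in 96-well plates. Approximately 48 clones from rounds 4 and 5 went to phage ELISA. The reported value is the ELISA signal on the GST-domain fusion over the signal on GST alone, and positive clones were sequenced.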
For TQTEFYASDWWMMENV, the “phage ELISA signal ratio” value was 15.6.
In the case of TQTGESEMYFWNHMPK, the “phage ELISA signal ratio” value is reported as 22.7.
With TQTEYWVIDMPDWMTI the “phage ELISA signal ratio” value was 21.2.
With VDMGTQTEASLLRYSV the “phage ELISA signal ratio” value was 33.5.
TQTPVWGMDGWMWVTV was tested, and the “phage ELISA signal ratio” value was 19.5.
With SQTEPMPLWSRDAEVT the “phage ELISA signal ratio” value was 23.1.
For KDFGTQVDFDILHEEE, the “phage ELISA signal ratio” value was 27.5.
In the case of LREMGTQTGEMITDYV, the “phage ELISA signal ratio” value is reported as 25.8.
In the case of VQTDWMDWWMPDPFNA, the “phage ELISA signal ratio” value is reported as 23.6.
LQTPDWMWAPNVLESM was tested, and the “phage ELISA signal ratio” value was 6.16.
With TQTPYDWLYPAATYLT the “phage ELISA signal ratio” value was 28.
TQTDESMWLWHWPEDH was tested, and the “phage ELISA signal ratio” value was 29.4.
SPTEWVWNWGENAQML was tested, and the “phage ELISA signal ratio” value was 24.1.
In the case of TQTEWLWNWGESAHML, the “phage ELISA signal ratio” value is reported as 29.8.
In the case of TQTEPAWGETGEMTAI, the “phage ELISA signal ratio” value is reported as 26.
In the case of MSLGTQTDWQEPMWWL, the “phage ELISA signal ratio” value is reported as 26.8.
TQTEFPWEDARLPKQE was tested, and the “phage ELISA signal ratio” value was 28.7.
TQTDAWEMTMLAQQAV was tested, and the “phage ELISA signal ratio” value was 25.2.
With TQTEEYMQMLWPYQDV the “phage ELISA signal ratio” value was 21.3.
SQTDPTYWFPWEDKWN was tested, and the “phage ELISA signal ratio” value was 28.8.
With TQTEDWPQRESQPNWM the “phage ELISA signal ratio” value was 25.2.
For MATQTDWNWGFLQEME, the “phage ELISA signal ratio” value was 29.1.
In the case of VTVGTQWDGFHVDAPI, the “phage ELISA signal ratio” value is reported as 19.6.
For TQTLAWDWYYEFPEMI, the “phage ELISA signal ratio” value was 24.5.
TQTDMNFWHSPWVELV was tested, and the “phage ELISA signal ratio” value was 24.8.
With ISVGTQTDWTEPPQMG the “phage ELISA signal ratio” value was 29.1.
SQTEWDWLEREWKPSI was tested, and the “phage ELISA signal ratio” value was 19.4.
With TQTDLMGDHWPQHKMT the “phage ELISA signal ratio” value was 24.5.
SQTPDEWDWQPGAWIT was tested, and the “phage ELISA signal ratio” value was 19.7.
With TQTGMWDETDSREHWD the “phage ELISA signal ratio” value was 11.5.
In the case of EMWTQTTSYDFLQMQG, the “phage ELISA signal ratio” value is reported as 20.7.
In the case of WTQTEDPWEYTWLDLV, the “phage ELISA signal ratio” value is reported as 17.8.
For VQTDWYGVDGFWVPVL, the “phage ELISA signal ratio” value was 18.1.
In the case of GTQTDDTMVYFPREQR, the “phage ELISA signal ratio” value is reported as 22.8.
TQTSWWWSETPMFPFM was tested, and the “phage ELISA signal ratio” value was 3.08.
With SQTDWYDELFSQLVVT the “phage ELISA signal ratio” value was 27.9.
With VQTDPWVGQLGDFMFV the “phage ELISA signal ratio” value was 17.1.

Target: T1, DVL2 416-511 DEP (domain begin residue: 416, domain end residue: 511), O14641
T1 chain: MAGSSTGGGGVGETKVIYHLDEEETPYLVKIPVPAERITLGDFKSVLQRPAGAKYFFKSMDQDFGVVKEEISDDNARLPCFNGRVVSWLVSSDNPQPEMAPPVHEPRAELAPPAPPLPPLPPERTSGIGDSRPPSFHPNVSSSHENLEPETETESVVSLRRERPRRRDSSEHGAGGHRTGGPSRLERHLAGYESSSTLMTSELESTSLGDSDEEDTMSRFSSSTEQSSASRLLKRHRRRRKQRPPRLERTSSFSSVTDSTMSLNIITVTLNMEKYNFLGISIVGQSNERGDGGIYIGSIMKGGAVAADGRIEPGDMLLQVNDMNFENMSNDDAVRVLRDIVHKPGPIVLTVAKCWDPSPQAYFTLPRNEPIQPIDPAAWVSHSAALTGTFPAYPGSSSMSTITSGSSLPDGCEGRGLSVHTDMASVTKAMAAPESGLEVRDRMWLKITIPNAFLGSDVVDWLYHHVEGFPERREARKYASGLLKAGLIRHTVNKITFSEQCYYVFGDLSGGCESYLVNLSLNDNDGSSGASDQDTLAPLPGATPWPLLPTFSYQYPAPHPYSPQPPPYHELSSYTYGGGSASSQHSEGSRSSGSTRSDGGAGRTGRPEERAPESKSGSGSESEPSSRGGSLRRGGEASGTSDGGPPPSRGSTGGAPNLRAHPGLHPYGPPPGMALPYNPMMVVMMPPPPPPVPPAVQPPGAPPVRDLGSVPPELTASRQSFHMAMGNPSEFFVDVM
Test: as above
In short: as §1
With EMWYWDAVQGVPYKQG the “phage ELISA signal ratio” value was 23.9.
QAVPMWQDEHGYWWWN was tested, and the “phage ELISA signal ratio” value was 33.3.
For YQPDMRMQDGKWYWII, the “phage ELISA signal ratio” value was 20.4.
In the case of YWFWNPEIMDAQYMPV, the “phage ELISA signal ratio” value is reported as 7.02.
In the case of MWFWNLDEAMPIWTAM, the “phage ELISA signal ratio” value is reported as 13.3.
PETPYFSDGMWWWVKP was tested, and the “phage ELISA signal ratio” value was 28.8.
MWYWDPGENTAIWVEQ was tested, and the “phage ELISA signal ratio” value was 22.1.
In the case of KWMIDLTDWEAYWVPS, the “phage ELISA signal ratio” value is reported as 26.7.
For LWFWDVETGNAYKTQE, the “phage ELISA signal ratio” value was 14.1.
In the case of VFWENQHWMQDLNPEW, the “phage ELISA signal ratio” value is reported as 26.1.
AYYWSITLGDIVYMVD was tested, and the “phage ELISA signal ratio” value was 16.1.
PLENPTYKDGLWWWSV was tested, and the “phage ELISA signal ratio” value was 24.4.
For IYWDWEDGYIYEHQPE, the “phage ELISA signal ratio” value was 18.2.

Target: T2, DVL3 407-503 DEP (domain begin residue: 407, domain end residue: 503), Q92997
T2 chain: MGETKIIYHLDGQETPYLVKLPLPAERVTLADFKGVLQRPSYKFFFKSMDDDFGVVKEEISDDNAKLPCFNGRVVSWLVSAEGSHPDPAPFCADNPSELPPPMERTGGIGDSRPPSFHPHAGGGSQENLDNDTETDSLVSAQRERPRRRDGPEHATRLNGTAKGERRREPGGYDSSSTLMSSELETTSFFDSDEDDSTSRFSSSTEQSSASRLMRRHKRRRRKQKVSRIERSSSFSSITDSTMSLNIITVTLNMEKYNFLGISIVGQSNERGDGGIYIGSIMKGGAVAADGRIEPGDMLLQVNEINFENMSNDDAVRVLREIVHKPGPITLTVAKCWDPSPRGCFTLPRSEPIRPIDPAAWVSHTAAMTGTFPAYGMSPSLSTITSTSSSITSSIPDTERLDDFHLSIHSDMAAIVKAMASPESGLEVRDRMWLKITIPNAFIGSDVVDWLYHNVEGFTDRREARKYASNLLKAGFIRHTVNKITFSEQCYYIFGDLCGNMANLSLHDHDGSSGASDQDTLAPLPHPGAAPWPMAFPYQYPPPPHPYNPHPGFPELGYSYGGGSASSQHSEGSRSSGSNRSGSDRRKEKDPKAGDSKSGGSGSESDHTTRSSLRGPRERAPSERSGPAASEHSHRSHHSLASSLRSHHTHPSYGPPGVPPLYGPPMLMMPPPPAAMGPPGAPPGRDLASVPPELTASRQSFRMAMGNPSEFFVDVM
Test: as above
In short: as §1
For MDGWFWDHAPHFTMDF, the “phage ELISA signal ratio” value was 4.23.
PKYQFSLSAESLQWLM was tested, and the “phage ELISA signal ratio” value was 18.1.
For PDLAAWRIWIMEEEQV, the “phage ELISA signal ratio” value was 22.4.
With WQMNHLEEWRAYAETL the “phage ELISA signal ratio” value was 24.2.

Target: T3, DVL1 406-503 DEP (domain begin residue: 406, domain end residue: 503), O14640
T3 chain: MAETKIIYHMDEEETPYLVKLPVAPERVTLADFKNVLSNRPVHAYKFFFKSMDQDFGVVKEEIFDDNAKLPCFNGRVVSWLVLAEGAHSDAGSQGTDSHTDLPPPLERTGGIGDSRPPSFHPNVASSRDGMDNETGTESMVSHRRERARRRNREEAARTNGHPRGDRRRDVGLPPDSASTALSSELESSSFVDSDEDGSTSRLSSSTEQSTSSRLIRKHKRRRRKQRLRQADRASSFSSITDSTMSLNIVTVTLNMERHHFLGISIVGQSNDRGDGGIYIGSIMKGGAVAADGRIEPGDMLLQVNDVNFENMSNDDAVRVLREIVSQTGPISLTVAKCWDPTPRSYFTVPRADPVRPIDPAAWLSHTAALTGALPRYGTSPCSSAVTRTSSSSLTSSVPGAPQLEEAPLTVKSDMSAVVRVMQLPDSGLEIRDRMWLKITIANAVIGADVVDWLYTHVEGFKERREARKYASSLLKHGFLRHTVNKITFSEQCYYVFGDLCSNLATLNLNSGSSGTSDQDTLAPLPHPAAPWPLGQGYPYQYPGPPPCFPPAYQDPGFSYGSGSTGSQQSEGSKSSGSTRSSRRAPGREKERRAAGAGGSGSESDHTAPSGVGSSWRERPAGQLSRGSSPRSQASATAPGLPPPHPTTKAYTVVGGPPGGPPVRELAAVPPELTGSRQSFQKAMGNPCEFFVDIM
Test: as above
In short: as §1
With VHWTLQSVTDWKWVPQ the “phage ELISA signal ratio” value was 31.9.
In the case of WEWQFWQDYMAQFPSE, the “phage ELISA signal ratio” value is reported as 3.48.

Target: T4, DOK7 105-219 IRS (domain begin residue: 105, domain end residue: 219), Q18PE1
T4 chain: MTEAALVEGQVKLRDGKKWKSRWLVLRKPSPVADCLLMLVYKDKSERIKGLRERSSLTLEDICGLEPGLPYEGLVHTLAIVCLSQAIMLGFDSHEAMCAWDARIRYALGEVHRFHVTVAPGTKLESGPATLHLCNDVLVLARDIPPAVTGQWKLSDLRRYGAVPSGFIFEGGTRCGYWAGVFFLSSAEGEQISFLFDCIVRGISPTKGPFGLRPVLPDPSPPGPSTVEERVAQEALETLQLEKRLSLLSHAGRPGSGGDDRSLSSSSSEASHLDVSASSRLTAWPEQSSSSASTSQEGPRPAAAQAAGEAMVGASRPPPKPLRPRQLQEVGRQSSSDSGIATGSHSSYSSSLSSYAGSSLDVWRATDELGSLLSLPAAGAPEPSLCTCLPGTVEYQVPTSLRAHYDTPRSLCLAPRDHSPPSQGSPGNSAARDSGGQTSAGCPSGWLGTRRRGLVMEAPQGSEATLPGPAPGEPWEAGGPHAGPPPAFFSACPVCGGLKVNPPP
Test: as above
In short: as §1
For FETTWVLENGWWLPQA, the “phage ELISA signal ratio” value was 9.36.
